In assay [1] the target is Luciferin 4-monooxygenase (Photinus pyralis) (UniProt P08659). The experiment in a line: CCTE_Simmons_QuantiLum_inhib_2: CCTE's Firefly Luciferase Inhibition Assay, Simmons Lab (AID 2283767).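 On AC50: potency for inhibitors that lower luciferase luminescence relative to DMSO.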 A digest of the protocol:
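Eight-point titrations of each chemical, 5 nM–87.5 uM final in 0.5% DMSO, were run in three biological replicates against recombinant luciferase for 30 min at 37C. Bioluminescence signal loss, read on reagent injection, gave the inhibition endpoint.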

The nature of assay [2]: ACEA_ER_AUC_viability: ACEA Biosciences xCELLigence Real-Time Cell Analysis on Estrogen Receptor Agonism for Viability (AID 2283782).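 Further: hit means loss of impedance signal meaning reduced cell growth or viability.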 A digest of the protocol:
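Continuous-exposure impedance cell analysis uses T-47D cells in charcoal-stripped serum, eight 1:4 dilutions topping at 100 uM final, biological duplicate. Area under the growth curve at 80 h is fitted against DMSO baseline.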

Assay [3] can be described thus: ACEA_AR_antagonist_AUC_viability: ACEA Biosciences xCELLigence Real-Time Cell Analysis on Androgen Receptor Antagonism for Viability (AID 2283776).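 Further: 22Rv1 human prostate cancer cells growing on impedance electrode plates; area under impedance growth curve at 80 h after dosing as viability; hits lower the growth signal relative to DMSO meaning cytotoxicity.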 A digest of the protocol: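 22Rv1 prostate cells, continuous dosing up to 100 uM final (0.5% DMSO max), duplicate plates. Growth measured by impedance; AUC at 80 h, loss of signal vs DMSO.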
Assay [4] in a line: STM_H9_NormalizedViability: Cytotoxicity Assessment at 120 hours in the Stemina devTOX quickPredict H9 human embryonic stem cell (hESC)-based Assay (AID 2283784). A digest of the protocol: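 Here, H9 cells received test compound with daily medium renewal. Each plate included methotrexate references (1uM, 5 nM), 0.1% DMSO and media blanks; CellTiter-Fluor RFU was normalized to DMSO.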

Assay [5] is described as follows: ACEA_AR_agonist_AUC_viability: ACEA Biosciences xCELLigence Real-Time Cell Analysis on Androgen Receptor Agonism for Viability (AID 2283775).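 On AC50: viability read 80 hours after compound addition.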 The method in brief: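 Viability endpoint from xCELLigence impedance in 22Rv1 prostate cells at 80 h. Eight-point series, 100 uM maximum final.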
Assay [6] concerns chicken Androgen Receptor (AR), gene 422165. In words: ATG_chAR_XSP1: Attagene TRANS-FACTORIAL Multi-Species (XSP1) HepG2 Assay for chicken Androgen Receptor (AR) (AID 2283768). A digest of the protocol:
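Reporter mRNA read by RT-PCR with fluorescent labelling and capillary electrophoresis 24 h after chemical dosing of transiently transfected HepG2 cells. Chicken AR-Gal4 chimera, partially stimulated with 3 nM 6-alpha-fluorotestosterone; activity fitted upward relative to DMSO.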

For assay [7], the system named is frog Androgen Receptor (AR), gene 399456. The experiment in a line: ATG_frAR_XSP1: Attagene TRANS-FACTORIAL Multi-Species (XSP1) HepG2 Assay for frog Androgen Receptor (AR) (AID 2283770). On the procedure:
(§1) ATG_XSP1_multi-species_TRANS is a cell-based, multiplexed assay created by modifying the existing Attagene TRANS-FACTORIAL system to include a panel of nuclear receptors from some or all the following species: human (Homo sapiens), mouse (Mus musculus), frog (Xenopus laevis), zebrafish (Danio rerio), chicken (Gallus gallus), and turtle (Chrysemys picta). The ECOTOX-FACTORIAL format uses HepG2, a human liver cell line, with measurements taken at 24 hours after chemical dosing in a 24-well plate. Xsp1 included 3 nM 6-alpha-fluorotestosterone to partially stimulate the androgen receptor.ATG_frAR_XSP1 is one of 29 assay components measured or calculated from the ATG_XSP1_multi-species_TRANS assay. It is designed to make measurements of mRNA induction, a form of inducible reporter, as detected with fluorescence intensity signals by Reverse transcription polymerase chain reaction (RT-PCR) and Capillary electrophoresis technology.The assay endpoint ATG_frAR_XSP1 was analyzed in the positive analysis fitting direction relative to DMSO as the negative control and baseline of activity. […] Furthermore, this assay endpoint can be referred to as a primary readout, because this assay has produced multiple assay endpoints where this one serves a reporter gene function. […]

The subject of assay [8] is zebrafish Androgen Receptor (AR), gene 100005148. In words: ATG_zfAR_XSP1: Attagene TRANS-FACTORIAL Multi-Species (XSP1) HepG2 Assay for zebrafish Androgen Receptor (AR) (AID 2283771). A digest of the protocol:
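Gain-of-signal versus DMSO was measured as reporter transcripts quantified by RT-PCR, fluorescent labelling and capillary electrophoresis after 24 h chemical exposure. The cells were HepG2 expressing a chimeric zebrafish AR-GAL4, co-stimulated with 3 nM 6-alpha-fluorotestosterone.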

Assay [9] addresses zebrafish Estrogen Receptor (ESR1), esr1 (gene 259252) (UniProt P57717). The experiment in a line: ATG_zfER1_XSP1: Attagene TRANS-FACTORIAL Multi-Species (XSP1) HepG2 Assay for zebrafish Estrogen Receptor (ESR1) (AID 2283772). A digest of the protocol:
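Reporter mRNA induction, gauged via RT-PCR/capillary electrophoresis fluorescence relative to DMSO controls, in HepG2 cells transiently carrying GAL4-UAS reporter units; 24 h dosing.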

Assay [10] concerns zebrafish Estrogen Receptor (ESR2B), gene 317733. In words: ATG_zfER2b_XSP1: Attagene TRANS-FACTORIAL Multi-Species (XSP1) HepG2 Assay for zebrafish Estrogen Receptor (ESR2B) (AID 2283773). The method in brief:
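Human hepatoma HepG2, transiently transfected with multi-reporter units; exogenous zebrafish ESR2B-Gal4 activity measured. Exposure 24 h alongside 3 nM 6-alpha-fluorotestosterone to partly stimulate AR.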

In assay [11] the test system is frog Estrogen Receptor (ESR1), gene 398734. The experiment in a line: ATG_frER1_XSP1: Attagene TRANS-FACTORIAL Multi-Species (XSP1) HepG2 Assay for frog Estrogen Receptor (ESR1) (AID 2283777). A digest of the protocol: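 After transient transfection and 24 h compound treatment, total RNA from HepG2 cells was reverse-transcribed, amplified, FAM-labeled and resolved by capillary electrophoresis. Signal increases were fitted against DMSO controls.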

Assay [12] concerns zebrafish Estrogen Receptor (ESR2A), gene 317734. In words: ATG_zfER2a_XSP1: Attagene TRANS-FACTORIAL Multi-Species (XSP1) HepG2 Assay for zebrafish Estrogen Receptor (ESR2A) (AID 2283778). A digest of the protocol: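 Gain-of-signal reporter transcription readout from GAL4-UAS units in transiently transfected HepG2 cells, 24 h exposure, 3 nM 6-alpha-fluorotestosterone co-present. Detection by RT-PCR with capillary electrophoresis fluorescence.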

The target in assay [13] is chicken Estrogen Receptor (ESR1), ESR1 (gene 396099) (UniProt P06212). The experiment in a line: ATG_chERa_XSP1: Attagene TRANS-FACTORIAL Multi-Species (XSP1) HepG2 Assay for chicken Estrogen Receptor (ESR1) (AID 2283779). The method in brief: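 Gain-of-signal reporter transcription, relative to DMSO, was scored in transiently transfected HepG2 cells after a 24 h dose. Fluorescence intensity of amplified, digested reporter cDNA fragments served as the endpoint.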

In assay [14] the test system is turtle Estrogen Receptor (ESR1), gene 101933533. In words: ATG_trERa_XSP1: Attagene TRANS-FACTORIAL Multi-Species (XSP1) HepG2 Assay for turtle Estrogen Receptor (ESR1) (AID 2283781). The method in brief: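 Cell-based chimeric NR-Gal4 transactivation; HepG2; 24 h dosing; mRNA reporter detected by RT-PCR and capillary electrophoresis fluorescence.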
Another assay addresses AR (gene 367) (UniProt P10275). The experiment in a line: ACEA_AR_agonist_80hr: ACEA Biosciences xCELLigence Real-Time Cell Analysis on Androgen Receptor Agonism for Proliferation (AID 2283783).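 Further: hits increase impedance growth signal above DMSO baseline.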 A digest of the protocol:
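Real-time cell-growth kinetics were recorded by electrode impedance in 22Rv1 cells exposed to test chemicals up to 100 uM final; the 80 h timepoint served as the readout, fitted upward relative to DMSO controls, in biological duplicate.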

The target in assay [15] is human Androgen Receptor (AR), AR (gene 367) (UniProt P10275). The experiment in a line: ATG_hAR_XSP1: Attagene TRANS-FACTORIAL Multi-Species (XSP1) HepG2 Assay for human Androgen Receptor (AR) (AID 2283785). How it is done:
as §1, with “receptor.ATG_hAR_XSP1” for “receptor.ATG_frAR_XSP1”, “ATG_hAR_XSP1” for “ATG_frAR_XSP1”

For assay [16], the system named is turtle Androgen Receptor (AR), gene 101947425. The experiment in a line: ATG_trAR_XSP1: Attagene TRANS-FACTORIAL Multi-Species (XSP1) HepG2 Assay for turtle Androgen Receptor (AR) (AID 2283786). A digest of the protocol: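 Partial androgen stimulation is provided by 3 nM 6-alpha-fluorotestosterone in a multi-species trans-factorial panel expressing a turtle AR–GAL4 fusion in HepG2. After 24 h, reporter mRNA is measured by RT-PCR and capillary electrophoresis and fitted upward against DMSO.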

Assay [17] concerns the target Estrogen receptor beta (Homo sapiens) (UniProt Q92731). In words: ATG_hERb_XSP1: Attagene TRANS-FACTORIAL Multi-Species (XSP1) HepG2 Assay for human Estrogen Receptor (ESR2) (AID 2283788). A digest of the protocol:
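Multiplexed trans-activation in transfected HepG2: ERβ-Gal4 reporter transcripts after 24 h treatment, detected by RT-PCR plus capillary electrophoresis.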

Inconclusive results are not listed. Activity calls are given as the source filed them. How the source made its calls: active means hit-call score of the fitted dose curve at least 0.9, where 1 is the maximum; inconclusive means response in the unintended direction; inactive means score below 0.9.

AR (gene 367), sequence (P10275 whole entry, looked up): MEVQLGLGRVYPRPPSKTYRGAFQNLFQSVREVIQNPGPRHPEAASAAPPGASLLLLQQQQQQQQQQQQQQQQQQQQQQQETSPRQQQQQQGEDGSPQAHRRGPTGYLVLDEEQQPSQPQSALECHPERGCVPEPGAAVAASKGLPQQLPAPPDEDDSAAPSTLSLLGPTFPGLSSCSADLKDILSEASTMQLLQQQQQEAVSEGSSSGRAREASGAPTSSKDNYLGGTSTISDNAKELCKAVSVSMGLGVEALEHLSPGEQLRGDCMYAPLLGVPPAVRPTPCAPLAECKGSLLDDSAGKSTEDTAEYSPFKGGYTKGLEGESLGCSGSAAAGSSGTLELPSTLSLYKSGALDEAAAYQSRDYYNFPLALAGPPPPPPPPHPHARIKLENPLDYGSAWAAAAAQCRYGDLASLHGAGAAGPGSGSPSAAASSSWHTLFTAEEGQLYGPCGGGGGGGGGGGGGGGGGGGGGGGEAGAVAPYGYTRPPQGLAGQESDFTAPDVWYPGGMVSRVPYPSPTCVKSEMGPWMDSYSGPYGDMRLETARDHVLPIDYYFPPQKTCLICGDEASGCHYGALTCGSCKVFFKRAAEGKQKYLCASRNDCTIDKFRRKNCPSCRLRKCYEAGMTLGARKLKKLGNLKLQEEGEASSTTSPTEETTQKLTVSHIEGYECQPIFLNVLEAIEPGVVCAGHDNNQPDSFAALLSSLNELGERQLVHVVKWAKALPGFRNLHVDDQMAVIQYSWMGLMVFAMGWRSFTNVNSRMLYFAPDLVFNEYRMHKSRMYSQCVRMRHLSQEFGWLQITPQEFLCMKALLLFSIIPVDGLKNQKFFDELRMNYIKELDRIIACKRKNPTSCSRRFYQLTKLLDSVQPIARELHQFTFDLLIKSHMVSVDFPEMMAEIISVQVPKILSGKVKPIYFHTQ
Luciferin 4-monooxygenase (Photinus pyralis), sequence (P08659 whole entry, looked up): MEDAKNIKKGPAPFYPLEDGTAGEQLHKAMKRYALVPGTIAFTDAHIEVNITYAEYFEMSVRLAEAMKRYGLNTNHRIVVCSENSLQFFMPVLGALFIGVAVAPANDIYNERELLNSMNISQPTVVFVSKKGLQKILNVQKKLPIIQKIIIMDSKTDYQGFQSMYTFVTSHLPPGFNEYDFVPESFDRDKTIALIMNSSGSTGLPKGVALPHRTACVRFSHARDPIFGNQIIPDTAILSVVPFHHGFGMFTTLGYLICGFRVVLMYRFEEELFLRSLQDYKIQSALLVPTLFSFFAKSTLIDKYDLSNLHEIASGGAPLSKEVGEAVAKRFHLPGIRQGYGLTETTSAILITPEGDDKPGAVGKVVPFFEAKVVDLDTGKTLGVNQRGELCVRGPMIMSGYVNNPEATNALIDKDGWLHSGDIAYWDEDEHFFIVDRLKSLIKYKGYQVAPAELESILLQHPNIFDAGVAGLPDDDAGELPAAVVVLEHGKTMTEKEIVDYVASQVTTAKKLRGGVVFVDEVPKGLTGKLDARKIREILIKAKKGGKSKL
Estrogen receptor beta (Homo sapiens), sequence (Q92731 whole entry, looked up, the tested form may be a part): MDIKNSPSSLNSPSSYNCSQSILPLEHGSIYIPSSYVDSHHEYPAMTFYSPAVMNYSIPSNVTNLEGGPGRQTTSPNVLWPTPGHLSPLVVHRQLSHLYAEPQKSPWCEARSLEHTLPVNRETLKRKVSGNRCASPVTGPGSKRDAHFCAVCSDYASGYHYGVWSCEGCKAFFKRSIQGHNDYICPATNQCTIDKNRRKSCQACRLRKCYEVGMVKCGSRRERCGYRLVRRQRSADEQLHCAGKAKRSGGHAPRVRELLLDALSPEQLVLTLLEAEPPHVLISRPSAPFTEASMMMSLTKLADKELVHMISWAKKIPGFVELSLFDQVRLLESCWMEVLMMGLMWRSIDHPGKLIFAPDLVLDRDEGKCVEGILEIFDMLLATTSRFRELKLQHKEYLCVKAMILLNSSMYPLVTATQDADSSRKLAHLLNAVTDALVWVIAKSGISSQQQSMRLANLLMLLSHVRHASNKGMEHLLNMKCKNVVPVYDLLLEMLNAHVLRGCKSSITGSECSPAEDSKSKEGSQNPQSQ
human Androgen Receptor (AR), AR (gene 367), sequence (P10275 whole entry, looked up): as the sequence (P10275 whole entry, looked up) above
chicken Estrogen Receptor (ESR1), ESR1 (gene 396099), sequence (P06212 whole entry, looked up, the tested form may be a part): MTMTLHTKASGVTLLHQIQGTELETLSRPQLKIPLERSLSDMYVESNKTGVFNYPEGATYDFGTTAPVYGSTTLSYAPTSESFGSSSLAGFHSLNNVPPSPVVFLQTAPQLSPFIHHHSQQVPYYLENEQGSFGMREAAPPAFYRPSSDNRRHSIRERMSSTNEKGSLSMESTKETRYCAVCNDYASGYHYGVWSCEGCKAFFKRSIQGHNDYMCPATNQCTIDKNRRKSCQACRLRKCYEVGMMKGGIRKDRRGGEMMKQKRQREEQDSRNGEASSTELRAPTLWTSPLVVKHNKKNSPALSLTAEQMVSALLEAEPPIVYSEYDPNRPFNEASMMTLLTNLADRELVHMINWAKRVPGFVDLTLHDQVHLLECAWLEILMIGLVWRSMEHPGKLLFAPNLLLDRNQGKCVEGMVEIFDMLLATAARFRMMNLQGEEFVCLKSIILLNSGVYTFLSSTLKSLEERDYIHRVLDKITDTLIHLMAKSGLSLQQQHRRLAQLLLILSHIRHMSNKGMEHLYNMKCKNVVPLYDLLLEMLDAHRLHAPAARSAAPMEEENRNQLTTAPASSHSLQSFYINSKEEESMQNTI
zebrafish Estrogen Receptor (ESR1), esr1 (gene 259252), sequence (P57717 whole entry, looked up, the tested form may be a part): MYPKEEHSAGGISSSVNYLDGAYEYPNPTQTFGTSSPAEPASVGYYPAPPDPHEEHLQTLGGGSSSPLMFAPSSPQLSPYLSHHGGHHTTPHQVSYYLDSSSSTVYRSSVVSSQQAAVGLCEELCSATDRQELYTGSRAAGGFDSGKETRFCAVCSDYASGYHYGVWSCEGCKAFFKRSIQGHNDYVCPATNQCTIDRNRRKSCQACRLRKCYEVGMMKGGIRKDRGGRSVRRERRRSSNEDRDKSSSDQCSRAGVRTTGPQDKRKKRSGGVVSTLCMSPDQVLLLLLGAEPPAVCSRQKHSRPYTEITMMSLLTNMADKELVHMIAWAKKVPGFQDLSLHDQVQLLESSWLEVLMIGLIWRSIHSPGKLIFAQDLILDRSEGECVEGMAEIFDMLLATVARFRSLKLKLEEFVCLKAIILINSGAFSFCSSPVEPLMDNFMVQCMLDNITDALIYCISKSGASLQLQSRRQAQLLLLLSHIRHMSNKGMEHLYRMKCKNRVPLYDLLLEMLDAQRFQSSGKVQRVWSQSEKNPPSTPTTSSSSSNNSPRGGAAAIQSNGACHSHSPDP

Take `c1ccc(NNc2ccccc2)cc1`: the AC50 in assay [1] is 20.4 µM (active). Also, the compound was called inactive in assay [2].
Turning to `CN(C)[C@@H]1C(=O)C(C(N)=O)=C(O)[C@@]2(O)C(=O)C3=C(O)c4c(O)cccc4[C@@](C)(O)[C@H]3C[C@@H]12`, the outcome in assay [1] was inactive.
Turning to `Cc1cccc(N)c1N`, the AC50 in [1] was 35.7 µM (active); in [4], 75.7 µM (active). In addition, the compound was classed as inactive in assay [3] and in assay [2].
As to `Nc1ccc(N=Nc2ccccc2)cc1`, the half-maximal activity concentration (AC50) in assay [1] is 3.16 µM (active); in assay [5] it was 50 µM (active); in assay [2], 5.24 µM (active). Besides, the call in assay [3] was inactive.
For the compound `CN(C)C(=O)Nc1ccc(Cl)cc1`, the call in assay [1], in [5], in assay [2] and in [4] was inactive. Further, the AC50 in assay [3] was 50 µM (active).
Consider `C[C@]12C=CC3=C4CCC(=O)C=C4CC[C@H]3[C@@H]1CC[C@@H]2O`, for which the call in assay [1], in assay [9], in [10], in [3], in assay [11] and in [12] was inactive. Also, the result in assay [13], in assay [14] and in assay [17] was inactive. The AC50 in assay [6] is 0.00303 µM (active); in assay [7] it was 0.0124 µM (active); in assay [8], 0.0325 µM (active); in the assay with AR (gene 367) it was 0.000293 µM (active); in [15] it was 0.00447 µM (active); in assay [16], 0.00552 µM (active).
In the case of `CN(C)c1ccc(C(=O)c2ccc(N(C)C)cc2)cc1`, the AC50 was 11.6 µM (active) in [1], 9.27 µM (active) in assay [5], 9.62 µM (active) in assay [3] and 1.51 µM (active) in assay [2].
`Cc1ccc(N)c(N)c1`: the AC50 in assay [1] is 0.334 µM (active); in assay [3], 50 µM (active); in assay [2] it was 6.06 µM (active); in assay [4], 26.9 µM (active).
On to `COC(=O)Nc1nc2ccccc2[nH]1`, for which the outcome (in assay [1]; with AR (gene 367); in [4]) was inactive. Also, the AC50 is 50 µM (active) in assay [5], 17 µM (active) in [3] and 16.5 µM (active) in [2].
`CN(C)c1ccccc1`: the call in [1], in [5] and in [3] was inactive.
Consider `CCOC(=O)[C@]1(c2ccccc2)Oc2ccccc2[C@@H]1N`, for which the result in assay [1] and in assay [2] was inactive. The concentration at half-maximal activity (AC50) is 69.4 µM (active) in assay [5] and 65 µM (active) in assay [3].
For `Cc1ccc(N)cc1`, the call in assay [1], in assay [5] and in [3] was inactive. For the same compound, in [4], the AC50 is 40.9 µM (active).
For `N#CC(Br)(Br)C(N)=O`, the result in [1], in assay [5], in [3] and in assay [2] was inactive.
For the compound `Nc1ccc(Cl)cc1N`, the AC50 is 9.28 µM (active) in [1] and 50 µM (active) in assay [3]. The call (in assay [2]; in the assay with AR (gene 367)) was inactive.

The AC50 is the midpoint of the concentration-response curve, whichever way the signal moves.

Values taken from PubChem BioAssay (EPA / NIEHS).
